PubChem BioAssay (EPA / NIEHS)
Several values for one entry are separate records, joined by “and”; a condition that tells them apart may be missing. Equal values may be shown once. The source holds several records for some structures; these can differ, active in one and inactive in another. Activity calls are given as the source filed them. Rule for the calls: active = hit-call score of the fitted dose curve at least 0.9, where 1 is the maximum; inactive = score below 0.9.

Test: ATG_E_Box_CIS: Attagene CIS-FACTORIAL HepG2 Assay for human Enhancer Box (E-box) (AID 2282936)
Details: HepG2 E-box cis-reporter transcription, actives raise or lower the signal
Experimental: ATG_CIS is a cell-based, multiplexed-readout assay that uses HepG2, a human liver cell line, with measurements taken at 24 hours after chemical dosing in a 24-well plate.ATG_E_Box_CIS is one of 52 assay component(s) measured or calculated from the ATG_CIS assay. It is designed to make measurements of mRNA induction, a form of inducible reporter, as detected with fluorescence intensity signals by Reverse transcription polymerase chain reaction (RT-PCR) and Capillary electrophoresis technology.Data from the assay component ATG_E_Box_CIS was analyzed into 1 assay endpoint. This assay endpoint, ATG_E_Box_CIS, was analyzed with bidirectional fitting relative to DMSO as the negative control and baseline of activity. Using a type of inducible reporter, measures of mRNA for gain or loss-of-signal activity can be used to understand the reporter gene at the transcription factor-level as they relate to the gene USF1. Furthermore, this assay endpoint can be referred to as a primary readout, because this assay has produced multiple assay endpoints where this one serves a reporter gene function. To generalize the intended target to other relatable targets, this assay endpoint is annotated to the dna binding intended target family, where the subfamily is basic helix-loop-helix protein.
Human liver HepG2 cells are transiently transfected with multiple reporter transcription units (MRTUs) in 6-well plates using FuGene 6 reagent (Roche; 3 ml FuGene/1 mg DNA). The MRTU constructs are regulated by a cis-regulating element (promoter). […] A major difference between the CIS and TRANS system is that in CIS activities of endogenous TFs are measured, whereas the TRANS assay evaluates changes in activities of exogenous, chimeric NR-Gal4 proteins. […] At the end of 24 hour incubation, total RNA was isolated using TriZol reagent (Invitrogen). The isolated RNA is then reverse-transcribed using oligo(dT) primer and Mo-MLV reverse transcriptase (Invitrogen) with DNAse I (Ambion) treatment for 30 min. The one-tenth of the produced cDNA was amplified by PCR using Taq DNA polymerase (Invitrogen) and two reporter sequence-specific primers. The PCR products were fluorescently labeled by primer extension with 6-arboxyfluorescein (6-FAM) 5'-labeled reporter sequence-specific primer (2 min at 95 C, 20 s at 68 C and 10 min at 72 C) and these products were digested with 5U of HpaI (New England Biolabs) for 2h at 37 C. The fragments were purified using Qiaquick PCR columns (Qiagen), analyzed on an ABI 3130xL genetic analyzer (Applied Biosystems) with peak positions identified by using a set of X-rhodamine (ROX)-labeled MapMarker1000 molecular weight standards (BioVentures). The raw capillary electrophoresis data was processed using Attagraph software (Attagene).

outcome, inactive:
CCCCCCCCOc1ccc(C(=O)c2ccccc2)c(O)c1
CCCCCCCCCCCCO
CCOC(=O)O[C@H](C)OC(=O)c1ccc2c(c1)cc(C(=O)NC1CCN(C(C)C)CC1)n2Cc1cc(-c2ccc(Cl)s2)on1
CC/C(=C(/CC)c1ccc(O)cc1)c1ccc(O)cc1
CN1C(=O)N(c2ccccc2Br)Cc2cnc(Nc3ccc4c(c3)OCC(CO)O4)nc21 (stereo not given)
CC(O)CC(C)(C)O (stereo not given)
OCCO
CCCCOC(=O)CC(CC(=O)OCCCC)(OC(C)=O)C(=O)OCCCC
Cc1ccc2oc(CN(Cc3ccccc3)C(=O)Nc3c(F)cc(F)cc3F)c(-c3ccc(Cl)cc3)c2c1
CN(C)C(=O)C1(N2CCCCC2)CCN(CC[C@@]2(c3ccc(Cl)c(Cl)c3)CN(C(=O)c3ccccc3)CCO2)CC1
O=C(O)Cc1cc(I)c(Oc2ccc(O)c(I)c2)c(I)c1
CC[C@H](NC(=O)c1cc(F)ccc1NS(=O)(=O)c1cccc2cccnc12)c1ccccc1
CCCOC(=O)c1cc(O)c(O)c(O)c1
O=C1CCC(C2CCCCC2)CC1
CO[C@H]1/C=C/O[C@@]2(C)Oc3c(C)c(O)c4c(O)c(c(/C=N/N5CCN(C)CC5)c(O)c4c3C2=O)NC(=O)/C(C)=C\C=C\[C@H](C)[C@H](O)[C@@H](C)[C@@H](O)[C@@H](C)[C@H](OC(C)=O)[C@@H]1C
CCCCCc1ccc(N)cc1
Cc1cn([C@H]2C[C@H](N=[N+]=[N-])[C@@H](CO)O2)c(=O)[nH]c1=O
NC(=O)c1nc(-c2cccc(-c3cc(F)ccc3OCC(F)(F)C(F)(F)F)c2)n[nH]1
O=C(OCCCCCCOC(=O)c1ccccc1)c1ccccc1
C[C@]12CC[C@@H]3c4ccc(O)cc4CC[C@H]3[C@@H]1CC[C@H]2O
NCc1cccc(C2CCN(C(=O)c3ccc(C#Cc4ccccc4F)o3)CC2)c1
CCO[Si](CCCNC(N)=O)(OCC)OCC
CC(C)(O)c1ccc(CNC(=O)c2cccnc2Oc2ccc3nonc3c2)cc1
CCN(Cc1cccc(S(=O)(=O)O)c1)c1ccc(C(=C2C=CC(=[N+](CC)Cc3cccc(S(=O)(=O)O)c3)C=C2)c2ccccc2S(=O)(=O)[O-])cc1
CCN(Cc1cccnc1)C(=O)c1cccc(Cl)c1[C@]1(C)C(=O)N(Cc2ccc(OC)cc2OC)c2ccc(Cl)cc21
CC1(C)NC(=O)N(c2ccc([N+](=O)[O-])c(C(F)(F)F)c2)C1=O
O=CCCCC=O
CC(C)(c1cc(Br)c(O)c(Br)c1)c1cc(Br)c(O)c(Br)c1
CN(C[C@@H](CC[N+]12CCC(C3CCCCC3)(CC1)CC2)c1ccc(Cl)c(Cl)c1)C(=O)c1cc(C(F)(F)F)cc(C(F)(F)F)c1
Cc1cccc2ccccc12
OC12N=C(c3ccccc3)SC1Cc1cc(Cl)ccc12 (stereo not given)
O=C=NCCCCCCN=C=O
Oc1ccccc1

AC50, active:
Cc1occc1C(=O)Nc1ccc(C(=O)N2CCC(F)(F)/C(=C\C(=O)N3CCC(N4CCCCC4)CC3)c3ccccc32)cc1 27.4 µM
CC(=O)N1CCN(c2ccc(OC[C@H]3CO[C@](Cn4ccnc4)(c4ccc(Cl)cc4Cl)O3)cc2)CC1 54.6 µM
O=C1CCC(C2CCCCC2)CC1 185 µM
CCCCCc1ccc(N)cc1 5.55 µM and 4.89 µM
CN(C)c1ccc(C(=C2C=CC(=[N+](C)C)C=C2)c2ccc(N(C)C)cc2)cc1 2.88 µM
C[C@]12CC[C@@H]3c4ccc(O)cc4CC[C@H]3[C@@H]1CC[C@H]2O 19.8 µM
Clc1cc(Cl)c2c(c1)N=C1CCCCCN1C2 50 µM
